The panel holds about 83,000 compounds, 20% with a hit somewhere; the sample as a whole holds those more often.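 96-well plates, one dose, 48 hours. Percent growth reported; active if below 10.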 Unmarked numbers belong to inactive results. Activity calls are given as the source filed them.
system: M14 melanoma; assay: NCI-60 one-dose screen, 48 h (100 = growth as untreated, 0 = no growth, -100 = all killed); settings: 10 µM unless noted
Method: Growth inhibition of the M14 human tumor cell line is measured as a screen for anti-cancer activity. Cells are grown in 96 well plates and exposed to the test compound for 48 hours. Compounds are tested at a single concentration, which is 10^-5 M for most compounds. The reported endpoint is percent growth (GI% or GIPRCNT), where numbers from 0 - 100% represent growth inhibition, and numbers from -100% - 0 represent cell death. For example, a value of 40 represents 60% growth inhibition. A value of 0 means no net growth occurred over the course of the experiment. A value of -40 indicates 40% of cells at the beginning of the experiment died by the end of the experiment. A value of -100 means all cells are dead at the end of the experiment.
NCI-60 Human Tumor Cell Lines Screen was performed using the standard one-dose NCI protocol, which is described in more detail at https://dtp.cancer.gov/discovery_development/nci-60/default.htm.
Compounds with GIPRCNT values below 10 were considered active. Activity score was based on GIPRCNT using the following formula: […]
Score is 0 for GIPRCNT values of 100 or above, 50 for GIPRCNT values of 0, and 100 for GIPRCNT values of -100.

Structure (SMILES) | growth
COc1cc(/C=C\c2cc(OC)c(OC)c(OC)c2)cc(N)c1OC | 66.1%
CC[C@]12C=CCN3CC[C@@]4(c5cc(NC(=O)CCC(=O)O[C@H]6CC[C@H]7[C@@H]8CCC9=CC(=O)CC[C@@H]9[C@H]8CC[C@]67C)c(OC)cc5N(C)[C@H]4[C@@](O)(C(=O)OC)[C@@H]1OC(C)=O)[C@@H]32 | 77.1%
CNCCOc1nc2c3cnccc3cc(-c3cc(OC)c(OC)c(OC)c3)c2c2ccncc12 | -67.8% (active)
Cc1cc2nc3c4cc(C=O)ccc4n(CCN(C)C)c3nc2cc1C | 15.8%
COc1ccc(C(=O)/C=C/c2cc3ccccc3n3nnnc23)cc1 | 110%
CC(=O)[C@H]1CCC/C=C/[C@@H]2C[C@H](O)C[C@H]2[C@H](O)/C=C/C(=O)O1 | 5.74% (active)
C=C1C(=O)O[C@H]2[C@H]1CC/C(COC(=O)NCCc1c[nH]c3ccc(OC)cc13)=C\CC[C@@]1(C)O[C@@H]21 | 14.1%
CCN1Cc2nc3sc(C)c(C)c3c(=O)n2C=C1C | 27.5%
CC(=O)c1ccc(NS(=O)(=O)c2cccc(C(=O)Nc3ccc(Br)cc3)c2)cc1 | 63.9% [25 µM]
O=C(/C(=C\c1ccc([N+](=O)[O-])cc1)S(=O)Cc1ccc(Cl)cc1)c1ccc(Cl)cc1 (stereo not given) | 63.3%
Cc1cccc(C)c1N=c1oc2ccc(Cl)cc2nc1-c1ccccc1O | 80.5%
O=S(=O)(NCCCNc1nccc(-c2c(-c3cccc(F)c3)nc3sccn23)n1)c1cccc(F)c1 | 28.6%
Cc1ccc(C(=O)/C(=C\c2ccc([N+](=O)[O-])cc2)S(=O)Cc2ccc(Cl)cc2)cc1 (stereo not given) | 41.4%
CCC(=O)Oc1ccc(/C(=C(\C)c2ccccc2)c2ccc(OCCN3CCCCC3)cc2)cc1 | 72.3%
COc1cccc(-c2nc3occn3c2-c2ccnc(NCCNS(=O)(=O)c3ccc(C(F)(F)F)cc3)n2)c1 | 102%
CCCCCCNC(=O)Nc1ccc2cc3ccc(NC(=O)NCCCCCC)cc3nc2c1 | 28.5%
COC(=O)/C=C1\S/C(=N\NC(=O)c2cc3ccc2/C=C\c2ccc(cc2)/C=C\3)N(c2ccccc2)C1=O | 53.1%
CNC(=O)c1cccc(Cn2nc(C)c(NC(=O)c3ccc(COc4ccc(C(F)(F)F)cc4C)cc3)c2C)n1 | 53.7%
CC(Oc1ccc(C(=O)O)cc1C(F)(F)F)c1ccc(Oc2ccccc2)cn1 (stereo not given) | 103%
O=C1NN(C(=O)c2ccccc2)C(c2ccc(Cl)c(Cl)c2)=C/C1=C\c1ccc([N+](=O)[O-])cc1 | 41.8%

Structure (SMILES) | growth
COc1ccc2c(c1)C(=O)CC(c1ccccc1OC)O2 (stereo not given) | 106%
COc1cc2nc(-c3ccc(C(F)(F)F)cc3)cc(OCCCN3CCCC3)c2cc1OC | -38.4% (active)
Cc1nn(-c2ccccc2)c(Cl)c1/C=N\N=c1/sc2ccccc2n1C | 99.8%
C[C@H]1[C@H]2[C@H]3CC[C@@H]4[C@@]5(C)CC[C@H](O)C(C)(C)[C@@H]5CC[C@@]4(C)[C@]3(C)CC[C@]23CO[C@]1(C)[C@@H](C(=O)/C=C\c1ccco1)C3 | 34.4%
COc1ccc(C(=O)c2nc3ccccc3n2CC(=O)c2ccc(Cl)cc2)cc1 | 7.42% (active)
CCNc1nc2cc(Nc3ccnc4cc(Cl)ccc34)ccc2o1 | 61%
O=C(O)c1ccc(-c2nn(-c3ccc(C(F)(F)F)cc3)cc2CNc2ccc(Oc3ccccc3)cc2)cc1 | 84.6%
CCN1C(=O)N(CC)C2Nn3c(s/c(=C\c4ccc(OC)cc4)c3=O)=NC21 (stereo not given) | 39.8%
Cc1ccc(-n2nc3c(c(C#N)c2=O)CC(c2ccccc2[N+](=O)[O-])C([N+](=O)[O-])=C3O)cc1 (stereo not given) | 92.1%
CN1C(N2CCN(S(=O)(=O)c3ccccc3)CC2)=NS(=O)(=O)c2ccccc21 | 99.8%
O=C(N/N=C/c1ccc(Oc2ccccc2)cc1)c1cnn2c1NC(c1ccccc1)C2 (stereo not given) | 46.2%
Cc1cnc(C(=O)Nc2nc3ccc(S(=O)(=O)Nc4ccc(C(C)(C)C)cc4)cc3[nH]2)cn1 | 1.89% (active)
C=C(C)[C@@H]1CC[C@]2(C(=O)N[C@H](CO)Cc3ccccc3)CC[C@]3(C)[C@H](CC[C@@H]4[C@@]5(C)CCCNC(C)(C)[C@@H]5CC[C@]43C)[C@@H]12 | -90.2% (active)
CC1=C(C(=O)/C=C/c2ccc(N(C)C)cc2)C(c2ccccc2)NC(=S)N1 (stereo not given) | 101%
O=C(Cn1c(C(=O)c2ccccc2)nc2ccccc21)c1ccc(F)cc1 | 44%
N#CC1=C(N)Oc2c(cnn2-c2ccc([N+](=O)[O-])cc2[N+](=O)[O-])C1c1ccccc1 (stereo not given) | 95.3%
O=C1c2ccc3c4c(ccc(c24)C(=O)N1CCCNCc1ccccc1Cl)C(=O)N(CCCNCc1ccccc1Cl)C3=O | -56.5% (active)
O=C(Nc1cccc(C2=NCCN2)c1)c1ccc(-c2ccc(C(=O)Nc3cccc(C4=NCCN4)c3)cc2)cc1 | 77.7%
COc1cc(/C(C)=C(\c2ccc(Cl)cc2)c2ccc(OCCN3CCCC3)cc2)ccc1F | 18.2%
O=C(c1nc2ccccc2[nH]1)C1C(c2ccc(Br)cc2)C2CC3CCCC[C@H]3N2[C@@]12C(=O)Nc1cc(Cl)ccc12 (stereo not given in full) | 26.9%

— PubChem BioAssay (NCI)
